Inconclusive results are not listed. Where a call stands in place of a potency, no number is given. Activity calls are given as the source filed them. Unless noted, calls come from the whole dose curve.
Assays:
[1] = Nuclear factor erythroid 2-related factor 2/antioxidant responsive element (Nrf2/ARE) small molecule agonists: qHTS cell viability counter screen in human keratinocytes (AID 1919968; active = well fitted curve in the direction sought with a large enough effect in the repeat runs; an effect the other way counts as inactive or inconclusive; note: nearly all actives have a fitted effect of over 55% in size)
In short: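 After a 5 h attachment period, ARE-reporter keratinocytes were dosed with compounds in DMSO and then cultured 23 h at 37 C. Cell viability came from CellTiter-Fluor signal read after a further 1 h.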

[2] = Nuclear factor erythroid 2-related factor 2/antioxidant responsive element (Nrf2/ARE) small molecule agonists: luciferase reporter gene qHTS assay in human keratinocytes (AID 1919969); note: nearly all actives have a fitted effect of over 35% in size; note: potency is the fitted concentration of half-maximal effect
[3] = molecular target: Gonadotropin-releasing hormone receptor (Homo sapiens) (UniProt P30968); assay: Human gonadotropin-releasing hormone receptor (GnRHR) small molecule agonists, calcium flux assay in GnRHR-HEK293 cells (AID 1920063); note: nearly all actives have a fitted effect of over 35% in size
In short: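 We seeded human GnRHR-expressing HEK293 cells for 18 hours, loaded them with calcium dye for an hour at 37 C, added test compounds, and recorded fluorescence intensity kinetically for three minutes.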

[4] = molecular target: KiSS-1 receptor (Homo sapiens) (UniProt Q969F8); assay: Human kisspeptin (KISS1R) small molecule agonists, calcium flux assay in KISS1R-HEK293 cells (AID 1920064; active = well fitted curve in the direction sought with a large enough effect in the repeat runs; an effect the other way counts as inactive or inconclusive)
In short: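 Kinetic calcium assay, 1 s sampling over 3 min at Ex/Em 480/540, in HEK293 cells engineered with human KISS1R; compounds delivered in DMSO after 1 h dye loading.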

[5] = G protein-coupled receptor (GPCR) small molecule agonists, calcium flux assay: HEK293 wild type cell line counter screen (AID 1920065)
In short: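 Calcium-sensitive dye, loaded 1 h at 37 C into cells cultured 18 h, reports compound-evoked calcium release as fluorescence (Ex/Em 480/540), measured over 3 min. Agonist mode; 15-point titrations, triplicate.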

[6] = p53 small molecule agonists, cell-based qHTS assay with human liver microsomes (AID 1963577);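 note: p53 response element beta-lactamase reporter cells with liver microsomes plus NADPH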
In short: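 p53RE-bla cells; 5 h settle, 37 C/5% CO2; cpd + HLM 0.5 mg/mL + NADPH 0.5 mg/mL (final); 16 h 37 C; LiveBLAzer 2 h RT dark; fluorescence readout.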

[7] = p53 small molecule agonists, cell-based qHTS assay with rat liver microsomes (AID 1963578)
In short: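 Rat liver microsome activation: microsomes 0.5 mg/mL, NADPH 0.5 mg/mL final; p53RE-bla cells, 16 h 37 C; LiveBLAzer readout, 2 h RT dark.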

[8] = p53 small molecule agonists, cell-based qHTS assay with human liver microsomes: qHTS cell viability counter screen (AID 1963579); note: nearly all actives have a fitted effect of over 45% in size
In short: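 Luminescent CellTiter-Glo read-out, 30 min at room temperature, gauged cytotoxicity in p53RE-bla cells exposed 16 h at 37 C to DMSO-dissolved compounds with metabolic activation by human liver microsomes and NADPH, each 0.5 mg/mL final.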

[9] = p53 small molecule agonists, cell-based qHTS assay (AID 1963582; active = well fitted activation curve with a large enough effect in the signal ratio in the repeat runs, not every such curve was filed as active; the % refers to the signal ratio)
In short: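 In this cell-based concentration-response screen, a p53 response element drives beta-lactamase; cells received DMSO-borne compounds after 5 h culture and were incubated a further 16 h before FRET substrate development.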

[10] = molecular target: 5-hydroxytryptamine receptor 2A (Homo sapiens) (UniProt P28223); assay: 5-hydroxytryptamine receptor 2A (HTR2A) small molecule antagonists, cell-based qHTS assay (AID 1963586); note: nearly all actives have a fitted effect of over 45% in size
In short: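 Antagonist-mode intracellular calcium assay: DOI (4 nM) added after 5 min compound pre-incubation at room temperature to dye-loaded HTR2A-CHO cells. Fluorescence followed for 3 min, sampled every second.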

[11] = molecular target: 5-hydroxytryptamine receptor 2A (Homo sapiens) (UniProt P28223); assay: 5-hydroxytryptamine receptor 2A (HTR2A) small molecule agonists, cell-based qHTS assay (AID 1963587); note: nearly all actives have a fitted effect of over 30% in size
In short: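 HTR2A-CHO cells, plated 18 h at 37 C/5% CO2, dye-loaded 1 h at 37 C; compounds in DMSO added by pin tool (agonist mode). Intracellular calcium flux read as kinetic fluorescence on FDSS over 2 min at 1 s intervals.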

[12] = molecular target: Muscarinic acetylcholine receptor M1 (Homo sapiens) (UniProt P11229); assay: Cholinergic receptor muscarinic 1 (CHRM1) small molecule antagonists, cell-based qHTS assay (AID 1963588); note: nearly all actives have a fitted effect of over 40% in size
In short: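 CHRM1-CHO calcium-flux assay, antagonist mode. Cells were seeded 18 h, dye-loaded 1 h at 37 C and given compound for 5 min at RT, then acetylcholine was added at 50nM. FDSS fluorescence was read 3 min; 15 concentrations, three runs.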

[13] = molecular target: Muscarinic acetylcholine receptor M1 (Homo sapiens) (UniProt P11229); assay: Cholinergic receptor muscarinic 1 (CHRM1) small molecule agonists, cell-based qHTS assay (AID 1963589); note: nearly all actives have a fitted effect of over 35% in size
In short: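 Measures agonist-induced intracellular calcium rise. Stable human CHRM1 CHO line, 1 h dye load at 37 C, compounds from DMSO, kinetic fluorescence read.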

[14] = cAMP Responsive Elements (CRE) small molecule agonists, cell-based qHTS assay (AID 1963590)
In short: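 A CRE-responsive beta-lactamase reporter in HEK 293T cells was used. Treatment ran 3 h at 37 C; detection used LiveBLAzer B/G FRET substrate for 2 h at room temperature.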

[15] = cAMP Responsive Elements (CRE) small molecule antagonists, cell-based qHTS assay (AID 1963591; active = well fitted inhibition curve with a large enough effect in the signal ratio in the repeat runs, not every such curve was filed as active; the % refers to the signal ratio)
In short: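 HEK293T cells carrying a CRE-driven beta-lactamase reporter receive compound and NKH477 (0.25 uM final) for 3 h. Fluorescence from LiveBLAzer B/G FRET substrate is read after 2 h at room temperature.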

[16] = molecular target: Beta-2 adrenergic receptor (Homo sapiens) (UniProt P07550); assay: Adrenergic beta2 receptor (ADRB2) small molecule antagonists, cell-based qHTS assay (AID 1963592); note: series mostly up to about 92 µM; nearly all actives have a fitted effect of over 50% in size
In short: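 Cells (CHO, stable ADRB2 overexpression) incubated 18-20hr at 37C; compounds added from DMSO; agonist mix (1nM isoproterenol, 100uM IBMX, 25uM Ro-20-1724) added; 0.5hr RT; d2-cAMP and anti-cAMP-cryptate added; 1hr RT; 665/615 nm read.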

[17] = molecular target: D(2) dopamine receptor (Homo sapiens) (UniProt P14416); assay: Dopamine D2 receptor (DRD2) small molecule agonists, cell-based qHTS assay (AID 1963594); note: nearly all actives have a fitted effect of over 35% in size
In short: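 HEK293 cells stably expressing DRD2 were cultured 24 h at 37 C, then given Ro20-1724 (0.1 mM final) and compounds for 10 min at room temperature. NKH477 (200nM) was then added for 30 min. cAMP was read by HTRF.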

[18] = molecular target: D(2) dopamine receptor (Homo sapiens) (UniProt P14416); assay: Dopamine D2 receptor (DRD2) small molecule antagonists, cell-based qHTS assay (AID 1963595; active = well fitted inhibition curve with a large enough effect in the signal ratio in the repeat runs, with a control signal flat; the % refers to the signal ratio)
In short: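 Antagonism was scored as restored cAMP in HEK293-DRD2 cells. These cells were stimulated with 200 nM NKH477 and 12 nM quinpirole for 30 min at room temperature, in the presence of 0.1 mM Ro20-1724.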

[19] = molecular target: Beta-2 adrenergic receptor (Homo sapiens) (UniProt P07550); assay: Adrenergic beta2 receptor (ADRB2) small molecule agonists, cell-based qHTS assay (AID 1963593);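 note: CHO cells stably overexpressing human ADRB2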
In short: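 CHO cells stably over-expressing ADRB2 were plated overnight at 37C, then dosed with compounds plus a stimulation mix containing 100uM IBMX and 25uM Ro-20-1724 for 0.5hr at room temperature. cAMP was measured by HTRF competition, 1hr.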

Sequence of Muscarinic acetylcholine receptor M1 (Homo sapiens) (P11229 whole entry, looked up): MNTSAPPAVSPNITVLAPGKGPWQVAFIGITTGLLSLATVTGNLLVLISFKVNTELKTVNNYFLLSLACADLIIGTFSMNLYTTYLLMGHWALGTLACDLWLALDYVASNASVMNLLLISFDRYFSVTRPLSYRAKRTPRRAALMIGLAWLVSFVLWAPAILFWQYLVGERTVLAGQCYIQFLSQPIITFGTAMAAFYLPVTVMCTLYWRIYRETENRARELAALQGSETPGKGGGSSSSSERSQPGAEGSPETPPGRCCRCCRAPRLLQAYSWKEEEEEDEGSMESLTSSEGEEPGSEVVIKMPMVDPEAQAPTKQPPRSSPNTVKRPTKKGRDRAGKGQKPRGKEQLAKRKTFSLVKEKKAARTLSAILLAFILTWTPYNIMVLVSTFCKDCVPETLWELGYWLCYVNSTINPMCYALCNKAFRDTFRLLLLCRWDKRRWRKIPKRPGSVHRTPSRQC
Sequence of 5-hydroxytryptamine receptor 2A (Homo sapiens) (P28223 whole entry, looked up): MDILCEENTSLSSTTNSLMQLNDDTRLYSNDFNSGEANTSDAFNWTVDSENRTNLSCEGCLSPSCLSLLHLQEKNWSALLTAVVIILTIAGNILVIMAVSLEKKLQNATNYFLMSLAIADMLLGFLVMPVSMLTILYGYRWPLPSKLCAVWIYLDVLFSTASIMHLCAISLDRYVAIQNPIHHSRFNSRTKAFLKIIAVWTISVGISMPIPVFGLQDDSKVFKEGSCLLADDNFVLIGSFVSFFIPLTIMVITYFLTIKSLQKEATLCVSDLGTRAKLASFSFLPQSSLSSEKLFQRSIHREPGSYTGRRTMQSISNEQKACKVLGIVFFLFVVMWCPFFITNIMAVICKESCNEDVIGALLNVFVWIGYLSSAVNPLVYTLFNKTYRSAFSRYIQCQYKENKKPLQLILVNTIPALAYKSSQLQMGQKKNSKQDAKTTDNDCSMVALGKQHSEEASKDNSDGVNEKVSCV
Sequence of Gonadotropin-releasing hormone receptor (Homo sapiens) (P30968 whole entry, looked up): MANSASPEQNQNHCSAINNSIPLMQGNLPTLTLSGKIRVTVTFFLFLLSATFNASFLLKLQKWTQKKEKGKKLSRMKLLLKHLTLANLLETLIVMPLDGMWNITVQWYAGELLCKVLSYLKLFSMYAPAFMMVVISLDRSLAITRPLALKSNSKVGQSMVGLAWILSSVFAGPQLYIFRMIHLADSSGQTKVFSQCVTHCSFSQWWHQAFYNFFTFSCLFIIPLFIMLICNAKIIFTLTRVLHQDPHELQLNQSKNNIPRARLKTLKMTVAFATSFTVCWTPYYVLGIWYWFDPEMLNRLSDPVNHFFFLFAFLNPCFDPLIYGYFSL
Sequence of KiSS-1 receptor (Homo sapiens) (Q969F8 whole entry, looked up): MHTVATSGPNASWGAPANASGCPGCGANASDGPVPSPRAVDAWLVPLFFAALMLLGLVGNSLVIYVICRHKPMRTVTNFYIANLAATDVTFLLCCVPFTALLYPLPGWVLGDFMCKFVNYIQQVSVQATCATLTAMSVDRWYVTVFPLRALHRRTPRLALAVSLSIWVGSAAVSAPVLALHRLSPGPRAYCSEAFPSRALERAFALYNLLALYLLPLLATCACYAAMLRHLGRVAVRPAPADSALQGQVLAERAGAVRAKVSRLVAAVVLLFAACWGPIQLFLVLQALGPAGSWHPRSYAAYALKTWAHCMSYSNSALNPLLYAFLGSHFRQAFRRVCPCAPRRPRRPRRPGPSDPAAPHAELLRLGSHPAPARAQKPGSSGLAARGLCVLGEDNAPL
Sequence of Beta-2 adrenergic receptor (Homo sapiens) (P07550 whole entry, looked up): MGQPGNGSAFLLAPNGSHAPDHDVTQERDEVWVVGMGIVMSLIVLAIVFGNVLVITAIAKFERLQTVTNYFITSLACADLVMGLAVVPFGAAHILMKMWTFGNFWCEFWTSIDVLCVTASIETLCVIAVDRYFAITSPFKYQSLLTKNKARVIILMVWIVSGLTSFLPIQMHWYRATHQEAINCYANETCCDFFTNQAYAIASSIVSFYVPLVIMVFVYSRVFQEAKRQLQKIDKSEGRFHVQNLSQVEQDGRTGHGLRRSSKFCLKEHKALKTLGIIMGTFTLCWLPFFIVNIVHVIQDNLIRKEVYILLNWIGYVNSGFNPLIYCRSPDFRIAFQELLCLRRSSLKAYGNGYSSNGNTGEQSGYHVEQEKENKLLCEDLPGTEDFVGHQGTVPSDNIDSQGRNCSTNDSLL
Sequence of D(2) dopamine receptor (Homo sapiens) (P14416 whole entry, looked up): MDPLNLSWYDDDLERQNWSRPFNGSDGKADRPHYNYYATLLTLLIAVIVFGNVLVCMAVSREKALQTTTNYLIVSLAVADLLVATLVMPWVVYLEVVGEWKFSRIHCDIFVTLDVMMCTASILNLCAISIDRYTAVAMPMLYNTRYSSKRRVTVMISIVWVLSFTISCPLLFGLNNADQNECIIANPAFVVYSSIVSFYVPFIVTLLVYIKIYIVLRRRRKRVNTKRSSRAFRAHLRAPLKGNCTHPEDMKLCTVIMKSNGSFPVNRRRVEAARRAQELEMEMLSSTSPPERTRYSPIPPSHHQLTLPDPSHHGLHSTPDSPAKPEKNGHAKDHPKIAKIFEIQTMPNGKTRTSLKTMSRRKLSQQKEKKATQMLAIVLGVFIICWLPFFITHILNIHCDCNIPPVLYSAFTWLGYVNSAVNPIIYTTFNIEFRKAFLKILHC

SMILES: O=C1Cc2cc(Cl)ccc2N1
- Potency [1]: inactive
- Potency [2]: inactive
- Potency [3]: inactive
- Potency [4]: inactive
- Potency [5]: inactive
- Potency [6]: inactive
- Potency [7]: inactive
- Potency [8]: inactive
- Potency [9]: inactive
- Potency [10]: inactive
- Potency [11]: inactive
- Potency [12]: inactive
- Potency [13]: inactive
- Potency [14]: inactive
- Potency [15]: inactive
- Potency [16]: inactive
- Potency [17]: inactive
- Potency [18]: inactive

SMILES: COc1cccc(OC)c1O
- Potency [1]: inactive
- Potency [2]: inactive
- Potency [3]: inactive
- Potency [4]: inactive
- Potency [5]: inactive
- Potency [6]: inactive
- Potency [7]: inactive
- Potency [8]: inactive
- Potency [9]: inactive
- Potency [10]: inactive
- Potency [11]: inactive
- Potency [13]: inactive
- Potency [14]: inactive
- Potency [15]: inactive
- Potency [17]: inactive
- Potency [18]: inactive

SMILES: O=C(O)c1cc2ccccc2nc1C(=O)O
- Potency [1]: inactive
- Potency [2]: 17.2 µM (active)
- Potency [3]: inactive
- Potency [4]: inactive
- Potency [5]: inactive
- Potency [6]: inactive
- Potency [7]: inactive
- Potency [8]: inactive
- Potency [9]: inactive
- Potency [10]: inactive
- Potency [11]: inactive
- Potency [12]: inactive
- Potency [13]: inactive
- Potency [14]: inactive
- Potency [15]: inactive
- Potency [16]: inactive
- Potency [17]: inactive
- Potency [18]: inactive

SMILES: C[CH2][Ge]([Cl])([CH2]C)[CH2]C
- Potency [1]: inactive
- Potency [2]: inactive
- Potency [3]: inactive
- Potency [4]: inactive
- Potency [5]: inactive
- Potency [6]: inactive
- Potency [7]: inactive
- Potency [8]: inactive
- Potency [9]: inactive
- Potency [10]: inactive
- Potency [11]: inactive
- Potency [12]: inactive
- Potency [13]: inactive
- Potency [14]: inactive
- Potency [15]: inactive
- Potency [16]: inactive
- Potency [17]: inactive
- Potency [18]: inactive

SMILES: Nc1cccc2c1CN(C1CCC(=O)NC1=O)C2=O (stereo not drawn)
- Potency [1]: inactive
- Potency [2]: inactive
- Potency [3]: inactive
- Potency [4]: inactive
- Potency [5]: inactive
- Potency [6]: inactive
- Potency [7]: inactive
- Potency [8]: inactive
- Potency [9]: inactive
- Potency [10]: inactive
- Potency [12]: inactive
- Potency [14]: inactive
- Potency [15]: inactive
- Potency [16]: inactive
- Potency [19]: inactive
- Potency [17]: inactive
- Potency [18]: inactive

SMILES: O=C1OC(=O)c2ccccc21
- Potency [1]: inactive
- Potency [2]: inactive
- Potency [3]: inactive
- Potency [4]: inactive
- Potency [5]: inactive
- Potency [6]: inactive
- Potency [7]: inactive
- Potency [8]: inactive
- Potency [9]: inactive
- Potency [10]: inactive
- Potency [11]: inactive
- Potency [12]: inactive
- Potency [13]: inactive
- Potency [14]: inactive
- Potency [15]: inactive
- Potency [16]: inactive
- Potency [19]: inactive
- Potency [17]: inactive
- Potency [18]: inactive

SMILES: C/C=C(\C)C(=O)OC/C=C(\C)CCC=C(C)C
- Potency [1]: inactive
- Potency [2]: inactive
- Potency [3]: inactive
- Potency [4]: inactive
- Potency [5]: inactive
- Potency [6]: inactive
- Potency [7]: inactive
- Potency [8]: inactive
- Potency [9]: inactive
- Potency [10]: inactive
- Potency [12]: inactive
- Potency [13]: inactive
- Potency [14]: inactive
- Potency [15]: inactive
- Potency [16]: inactive
- Potency [19]: inactive
- Potency [17]: inactive
